The campaign covered roughly 2,100 compounds. About 650 (31%) were called active. Roughly 16% stayed inconclusive and do not appear here. Calls follow the shape of the dose curve; as a rule, active = well fitted inhibition curve with a large enough effect; inconclusive = small, poorly fitted or top-dose-only effect; inactive = flat fitted curve, though single readings scatter. The list shows a part of the results. Where a call stands in place of a potency, no number is given.
assay: qHTS for inhibitors of Vif-A3G interactions: Cherry picks; settings: HeLa A3G-eYFP + Vif (tagged APOBEC3G with the HIV-1 protein that degrades it), 24 h; Potency: eYFP fluorescence increase; series mostly up to 36.9 µM; also: nearly all actives have a fitted effect of over 80% in size
How it was run: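 HeLa cells stably expressing A3G-eYFP and Vif, cultured overnight then exposed to compounds at several concentrations for 24 hours at 37 C, 5% CO2; cellular yellow fluorescence (488 nm ex, 500-530 nm em) imaged on Acumen, MG132 positive control.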
Potency is read from the fitted curve at half-maximal effect.

Row | Structure (SMILES) | Potency
1 | CC(NC(=S)Nc1cccc(C(F)(F)F)c1)C(C)(C)C (stereo unspecified) | inactive
2 | CC[n+]1c(/C=C/N(C)c2ccccc2)oc2ccc(F)cc21 | 17.7 µM (active)
3 | CCN(CC)c1ccc2cc(C(N)=O)c(=N)oc2c1 | 23.1 µM (active)
4 | COc1ccc(NC(=O)N(Cc2cc3ccc(OC)cc3[nH]c2=O)CC2CCCO2)cc1 (stereo unspecified) | inactive
5 | CC[n+]1ccc(/C=C2\Sc3ccccc3N2CCCS(=O)(=O)[O-])c2ccccc21 | 20.6 µM (active)
6 | Cc1cc(/C=C2\SC(=S)N(Cc3ccco3)C2=O)c(C)n1-c1cccnc1 | 23.1 µM (active)
7 | CN1/C(=C\C=C2/SC(=S)NC2=O)C(C)(C)c2ccccc21 | 2.5 µM (active)
8 | O=C(Cn1ncc(Cl)c(Cl)c1=O)N1CCN(S(=O)(=O)c2ccc3ccccc3c2)CC1 | inactive
9 | Cc1ccc(NC(=O)C2CCN(S(=O)(=O)c3ccc(Cl)c(C(F)(F)F)c3)CC2)nc1 | inactive
10 | CN(C)c1ccc(/C=C2\NC(=S)N(Cc3ccccc3)C2=O)cc1 | 9.94 µM (active)
11 | CCOc1ccccc1C(=O)Nc1c(C(=O)Nc2ccc(F)cc2)oc2ccccc12 | inactive
12 | CCOC(=O)c1ccc(NC(=O)CSc2nc(-c3cccs3)cc(C(F)(F)F)c2C#N)cc1 | 20.6 µM (active)
13 | COc1cccc(C(=O)Nc2ccc(N3CCCC3)cc2)c1 | inactive
14 | NNC(=O)c1cc2sccc2s1 | inactive
15 | CC(C)n1cc(NC(=O)c2cc(-c3ccccc3)on2)cn1 | inactive
16 | O=C(Nc1nc(NC(=O)c2ccco2)n(-c2ccccc2)n1)c1ccccc1 | inactive
17 | COc1ccc(C(=O)N/N=C/c2cc(Br)ccc2O)cc1OC | inactive
18 | C=C(C)CNC(=S)N/N=C1\CCCCc2ccccc21 | inactive
19 | COc1cccc(N2CCN(Cc3nc4scc(-c5ccccc5)c4c(=O)[nH]3)CC2)c1 | inactive
20 | NC(=O)CSc1nc2c(sc3ccccc32)c(=O)n1CCCC(=O)NCC1CCCO1 (stereo unspecified) | inactive
21 | COc1cc(/C=C2/CCC/C(=C\c3cc(O)c(OC)c(Cl)c3)C2=O)cc(Cl)c1O | 18.4 µM (active)
22 | CCOc1ccc(C(=O)COC(=O)Cc2n[nH]c(=O)c3ccccc23)cc1 | inactive

Row | Structure (SMILES) | Potency
23 | Cc1c(Cl)cccc1NC(=O)c1oc2ccc(S(=O)(=O)N3CCC4(CC3)OCCO4)cc2c1C | inactive
24 | O=C(Nc1ncc(Cc2ccc(SC(F)F)cc2)s1)c1ccccc1 | inactive
25 | Cc1ccc(CNC(=O)c2ccc3c(c2)NC(=O)C(CS(=O)(=O)Cc2cccc(C)c2)N3)cc1 (stereo unspecified) | 20.6 µM (active)
26 | Cc1c(Cl)cccc1-c1ccc(/C=C(\C#N)c2nc3ccccc3[nH]2)o1 | 16.4 µM (active)
27 | CCN(CC)c1ccc(/C=C2\SC(N)=NC2=O)cc1 | inactive
28 | COc1cccc(Cn2c3ccc(NC(=O)CCc4ccc(F)cc4)cc3c(=O)n2C)c1 | inactive
29 | CC(=O)/C(=C\N(C)C)Sc1ccc(Cl)cc1 | inactive
30 | CCCN1CCC(=NNc2ccc(S(=O)(=O)N3CCOCC3)cc2[N+](=O)[O-])CC1 | inactive
31 | COc1ccccc1/C=C/C=N/NC(=O)c1cc(-c2ccc(C)o2)[nH]n1 | inactive
32 | N#C/C(=C\c1ccc(N2CCOCC2)o1)C(=O)NC1CCCCC1 | 15.8 µM (active)
33 | Cc1ccc(-c2csc(NC3OC(=O)c4ccccc43)n2)cc1 (stereo unspecified) | inactive
34 | CC(O)CN(CC(C)O)c1ccc2c(c1)Cc1cc([N+](=O)[O-])ccc1-2 (stereo unspecified) | 3.26 µM (active)
35 | Cc1ccc(F)c(S(=O)(=O)NC(=O)C2(C)CCN2C(=O)Cc2ccc(Cl)cc2Cl)c1 (stereo unspecified) | inactive
36 | C/C(=N\NC(=O)c1c(Cl)c(C)nn1C)c1ccc(NC(=O)C2CCC2)cc1 | inactive
37 | CCCC(=O)Nc1nc2ccc(NC(=O)c3ccccc3F)cc2s1 | inactive
38 | Cc1sc2ncn(CC(=O)NCc3ccccc3)c(=O)c2c1C | inactive
39 | CC1(C)CCN2CCC(C)(C)c3c(O)ccc1c32 | 14 µM (active)
40 | O=C(CCCCn1c(=O)c2ccccc2n(Cc2ccc(F)cc2)c1=O)NCc1ccco1 | inactive
41 | COc1cc(C(=O)Nc2ccc3ccccc3c2)cc(OC)c1OC | inactive
42 | CCOC(=O)Cc1csc(NC(=O)c2sc3nc4c(C)cc(C)cc4cc3c2N)n1 | 20.6 µM (active)
43 | CCN(CC)c1ccc(NC(=O)c2ccc(=O)[nH]c2)cc1S(=O)(=O)Nc1ccccc1OC | inactive
44 | Nc1c(C(=O)Nc2nccs2)sc2nc(-c3cccs3)cc(C(F)(F)F)c12 | 14 µM (active)

Row | Structure (SMILES) | Potency
45 | O=C(NCc1ccccc1)c1cccc2c1C(=O)c1ccc(/C=C/c3ccccc3)cc1S2(=O)=O | 18.4 µM (active)
46 | O=c1cc(-c2ccccc2)[nH]c2ccccc12 | inactive
47 | CN1CCN(c2ccc([N+](=O)[O-])cc2C(=O)c2ccc(Br)cc2)CC1 | inactive
48 | O=C(O)c1cc(-c2ccc(/C=C3/SC(=S)N(Cc4ccccc4)C3=O)o2)ccc1Cl | 18.4 µM (active)
49 | COc1cc(N2CCCC2)c(OC)cc1/C=C1/NC(=S)NC1=O | 2.5 µM (active)
50 | CCOc1ccccc1C1CC(=O)NC2=C1C(=O)CCC2 (stereo unspecified) | inactive
51 | O=C(NCc1ccccc1)C1Cc2c(-c3ccc(Cl)cc3)ccnc2O1 (stereo unspecified) | inactive
52 | C=CCOC(=O)C1=C(C)NC(C)=C(C(=O)OCC=C)C1c1cn(-c2ccccc2)nc1-c1ccco1 | inactive
53 | CC(=O)/C(N=Nc1cc(C)ccc1O)=C(\C)O | 16.4 µM (active)
54 | Cc1ccc(NC2=C(Cl)C(=O)N(C3CCCCC3)C2=O)cc1 | inactive
55 | COc1ccc2c(c1)N(C)/C(=C/c1cccc[n+]1C)S2 | 14 µM (active)
56 | COc1ccc(-c2cc(NC=O)c3ncc(-c4ccc(C(C)=O)cc4)n3c2)cc1OC | inactive
57 | COc1cc(C(=O)Nc2nnc(Cc3ccccc3)s2)cc(OC)c1OC | inactive
58 | Cc1csc(NC(=O)CCC(=O)N(CC(=O)NC2CCCC2)Cc2ccccc2)n1 | inactive
59 | Cc1ccc(Cc2c(C3CCCCC3)nc3ccc(C)cn23)cc1 | inactive
60 | CN(C)c1ccc(C=C2SC(=S)N(Cc3ccco3)C2=O)cc1 | 2.8 µM (active)
61 | CC(OC(=O)/C(C#N)=C/c1ccc(N(C)C)cc1)C(=O)N(C)Cc1ccccc1 (stereo unspecified) | 18.4 µM (active)
62 | CN1C(=O)/C(=C/c2ccccc2OCc2ccc(F)cc2)N(C)C1=S | 23.1 µM (active)
63 | CCCN(C(=O)CSc1n[nH]c(-c2ccc(OC)cc2)n1)c1c(N)n(Cc2ccccc2)c(=O)[nH]c1=O | inactive
64 | CCN(CC)c1ccc(/C=C/c2cccc[n+]2C)c(OC)c1 | 17.7 µM (active)
65 | Cc1c(C(=O)Nc2ccc(C(C)C)cc2)sc2nc3n(c(=O)c12)CCC3 | inactive
66 | C[n+]1ccc(/C=C/c2c[nH]c3ccc(F)cc23)cc1 | 14.6 µM (active)

Row | Structure (SMILES) | Potency
67 | CCn1c(SCC(=O)N/N=C/c2ccc(C)s2)nc2ccccc21 | inactive
68 | COc1ccc(C2CC(c3ccncc3)=NN2c2ccc(S(N)(=O)=O)cc2)cc1 (stereo unspecified) | 10.3 µM (active)
69 | O=[N+]([O-])c1ccc(N2CCN(Cc3ccccc3)CC2)c2c1no[n+]2[O-] | 15.8 µM (active)
70 | O=C(CSc1nc2ccccc2s1)c1cc2ccccc2o1 | inactive
71 | COCCNC(=S)N/N=C(\C)c1ccccc1O | inactive
72 | Cc1onc(-c2c(F)cccc2Cl)c1C(=O)O/N=C(\N)c1ccc([N+](=O)[O-])o1 | inactive
73 | Cc1cc(C)c(S(=O)(=O)Oc2ccccc2[N+](=O)[O-])c(C)c1 | inactive
74 | CCOc1cc(/C=C(\C#N)c2nc(-c3cccs3)c(NC(C)=O)s2)ccc1O | 23.1 µM (active)
75 | Cc1ccc(-c2cc(C(=O)N/N=C/c3c[nH]c4ccccc34)[nH]n2)cc1 | inactive
76 | Cc1ccc(C(=O)NCCn2c(N)c(C#N)c3nc4ccccc4nc32)cc1 | 23.1 µM (active)
77 | Cc1cc(C)n(-c2nc3c(c(=O)[nH]c(=O)n3C)n2CC(O)COc2ccc(Cl)cc2Cl)n1 (stereo unspecified) | inactive
78 | CCCCCCN1C[C@H](O)[C@@H](n2cc(COC(=O)c3ccccc3)nn2)C[C@@H]1c1ccc(C)cc1 | inactive
79 | CCN(CC)c1ccc(/C=C/c2ccnc3ccccc23)cc1 | 23.1 µM (active)
80 | O=C1NC(c2ccccc2Br)=N/C1=C\c1ccco1 | inactive
81 | CCN(CC)c1ccc2cc(-c3nc4sc5c(c4c(=O)[nH]3)CCC(C(C)(C)C)C5)c(=O)oc2c1 (stereo unspecified) | inactive
82 | CCOC(=O)C1=C(Cc2ccc(Cl)cc2)C(=O)c2ccccc2C1=O | 16.4 µM (active)
83 | CC(=O)Nc1ccc(S(=O)(=O)Nc2nc3ccccc3nc2Nc2ccc3ccccc3c2)cc1 | inactive
84 | Nc1c(C(=O)Nc2ccccc2F)sc2nc(-c3ccco3)ccc12 | 23.1 µM (active)
85 | CN1C(=O)N(C)c2ccc(C=O)c3cccc1c23 | inactive
86 | COc1cc(/C=C/c2ccnc3ccccc23)ccc1N(C)C | 20.6 µM (active)
87 | CCN(CC)c1ccc(/C=N/N=C(N)N)c(O)c1 | inactive
88 | N#CC1=C(N)Oc2ccc3ccc(O)cc3c2C1c1ccsc1 (stereo unspecified) | inactive

Row | Structure (SMILES) | Potency
89 | CC1=C(n2nnc3ccccc32)C(c2ccccc2)C(C#N)=C(N)O1 (stereo unspecified) | inactive
90 | CC(=O)c1cccc(NC(=O)/C=C/c2ccc([N+](=O)[O-])s2)c1 | 8.2 µM (active)
91 | CCOc1ccccc1Oc1nc(C)nc2c1oc1ccccc12 | inactive
92 | CCCCN(CCC(=O)O)c1ccc(/C=C/c2ccnc3ccccc23)cc1 | 18.4 µM (active)
93 | CSc1cccc(NC(=O)c2cc3c(COC(C)=O)cnc(C)c3oc2=O)c1 | inactive
94 | O=C(N/N=C/c1ccc(Cl)cc1)c1cc(-c2cccnc2)nc2ccccc12 | inactive
95 | CCCn1nnc(NC(=S)NC(=O)c2ccccc2OC)n1 | inactive
96 | CCOc1ccc(C(=O)Nc2cc(-c3nc4ccccc4[nH]3)ccc2Cl)cc1[N+](=O)[O-] | inactive
97 | N#C/C(=C\c1cccc(O)c1)c1nc2ccccc2o1 | 3.14 µM (active)
98 | CCN(CC(=O)Nc1ccccc1-c1ccccc1)Cc1nc2ccccc2c(=O)[nH]1 | inactive
99 | Nc1c(C(=O)N/N=C/c2ccc(F)cc2)oc2nc(-c3ccccc3)cc(-c3ccco3)c12 | 12.5 µM (active)
100 | Cc1c(N=C2N=C(NC(=O)c3cccs3)c3ccccc32)c(=O)n(-c2ccccc2)n1C | 14 µM (active)
101 | O=C(Cn1nc2c(cc1=O)CCCC2)NCc1ccc(Cl)cc1 | inactive
102 | COc1ccc(NCc2cc3cc4c(cc3n(CC(=O)Nc3cc(C)ccc3C)c2=O)OCCO4)cc1 | 2.31 µM (active)
103 | CC(CC(=O)Nc1ccc2c(c1)c(=O)n(C)n2-c1ccccc1F)c1ccccc1 (stereo unspecified) | inactive
104 | Cn1cc(/C=C2\SC(=S)N(NC(=O)c3cccc(Cl)c3)C2=O)c2ccccc21 | 3.66 µM (active)
105 | Cc1ccc(-c2cc(-c3ccco3)c3c(N)c(C(=O)NN)oc3n2)cc1 | 20.6 µM (active)
106 | CCOc1ccc(S(=O)(=O)Nc2cc3c(C(=O)OC)c(COC)oc3c3ccccc23)cc1 | inactive
